Measurements reported in PubChem BioAssay AID493201 (National Center for Advancing Translational Sciences (NCATS), 2011).
Inconclusive results are not listed. A number with no mark means an inactive call. The source made the active and inactive calls. Calls follow the shape of the dose curve; as a rule, active = well fitted activation curve with a large enough effect; inconclusive = small, poorly fitted or top-dose-only effect; inactive = no such curve, though single readings can be large or run the other way.

Assay: qHTS Assay for Identifying a Potential Treatment of Ataxia-Telangiectasia: Secondary assay (no NCS) hit validation;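 also: phosphorylated KAP1 signal as a proxy for ATM-like kinase activity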; as to activation: 0% is about no effect
Conditions: A-T patient fibroblasts, AlphaLISA, no DNA damage added, 90 min; series mostly up to 76.9 µM; activation: at the top concentration
Outline: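 Without NCS-induced DNA breaks, ATM-like activity scored as phospho-KAP1 AlphaLISA signal (pKAP1/total KAP1 bead pair) in ATM-null F2112 fibroblasts; compound series up to 76.7 uM final, 37C incubation, lysates read on AlphaScreen protocol.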
Potency is read from the fitted curve at half-maximal effect.

Going from COc1cc(CCC(=O)OCC(=O)N2CCc3ccccc32)cc(OC)c1OC to COc1ccc(-c2cc(C(F)(F)F)c(C#N)c(SCC(=O)O)n2)cc1OC, the “activation” value rises from -4.35% to -4.24%.

Going from C=C(C)n1c(=O)n(Cc2ccccc2C)c2ccccc21 to Cc1ccccc1S(=O)(=O)Oc1ccc2ccc(O)cc2c1, the “activation” value falls from 23.7% to -2.15%.

Going from Cc1ccc(NC(=O)NC(=O)N(C(C)C)S(C)(=O)=O)nc1 to COc1ccc(Cl)cc1NC(=O)C[n+]1cccc(C)c1, the “activation” value falls from 11.3% to -2.15%.

First: CC(C)CN(CC(C)C)C(=O)c1cc2c(=O)n3ccccc3nc2s1
Second: CCOc1cc(/C=C/c2nc3ccccc3c(=O)[nH]2)ccc1O
The “activation” value of the first is higher: 12.9% for the first, -5.08% for the second.

Compared with O=C1C2C3C=CC(CC3)C2C(=O)N1c1cccc(Br)c1 (stereo not drawn), O=C(O)CCC(=O)NN1C(=O)c2ccccc2NC1c1ccco1 (stereo not drawn) is higher in “activation” value: -5.08% for the first, 4.35% for the second.

Going from Clc1cccc(CN2CCC(Cc3ccccc3)CC2)c1 to N#CCN1C(=O)C(=O)N(Cc2cccc(Cl)c2)C1=O, the “activation” value rises from 1.74% to 29.7%.

In the case of O=C(C[n+]1cccc2ccccc21)c1ccc(NC(=O)c2ccccc2)cc1, the “activation” value is reported as -0.848%.

In the case of CC(C)(C=O)C1=CC(=O)c2ccccc2C1=O, the Potency is reported as 51.9 µM (active).
With Cc1cc(C)n2nc(C(=O)OCCOc3ccc(F)cc3)nc2n1 the Potency was 58.2 µM (active).
In the case of COc1ccc(C2/C=C\CN(S(=O)(=O)c3ccc4ccccc4c3)CC(=O)N2Cc2ccc(F)cc2)cc1 (stereo not drawn), the Potency is reported as 41.2 µM (active).
In the case of CCS(=O)(=O)c1ccc(C(=O)Nc2ccccc2)c(Cl)c1Cl, the Potency is reported as 32.8 µM (active).
For Cc1ccc(C)c(-n2c(SCC(=O)NC(C(=O)O)C(C)C)nnc2-c2cccc(Cl)c2)c1 (stereo not drawn), the Potency was 46.3 µM (active).
